# From PubChem
# A selection: hits, their analogues and other compounds. The true share with any hit is near 8.9%.
# DRD3 antagonist – qHTS of D3 Dopamine Receptor Antagonist: qHTS | D(3) dopamine receptor (Homo sapiens), P35462 | D3R cells, DiscoveRx beta-arrestin luminescence, antagonist mode; active compounds read low | max response, negative = inhibition, % | actives 2.5% (n = 360,000); in the data active = max response below about -50%; inconclusive = no clear call, values can overlap the other calls; also: % is scaled to controls: 0 for no effect and ±100 for the full control effect
# Target sequence (P35462 whole entry, looked up): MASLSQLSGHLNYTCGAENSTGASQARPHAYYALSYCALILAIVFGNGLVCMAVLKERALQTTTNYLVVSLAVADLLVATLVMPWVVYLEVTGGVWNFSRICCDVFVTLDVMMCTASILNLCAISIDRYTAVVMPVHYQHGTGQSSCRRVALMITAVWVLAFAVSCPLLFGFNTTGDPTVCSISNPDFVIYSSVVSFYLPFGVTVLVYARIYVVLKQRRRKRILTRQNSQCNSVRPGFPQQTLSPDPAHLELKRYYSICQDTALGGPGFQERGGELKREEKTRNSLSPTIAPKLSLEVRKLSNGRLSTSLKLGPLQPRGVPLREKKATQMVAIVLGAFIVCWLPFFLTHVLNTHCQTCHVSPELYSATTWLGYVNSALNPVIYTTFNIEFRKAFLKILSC
#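 Cells expressing the human receptor were seeded at 1500 cells/well, incubated overnight at 37 degrees C in 5% CO2, then exposed to library compounds with dopamine controls for 90 minutes at 37 degrees C before luminescent detection.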
# MCF10A rereplic – A quantitative high throughput screen for small molecules that induce DNA re-replication in MCF 10a normal breast cells; actives 2.9% (n = 350,000); Potency, µM (top dose mostly 46.1 µM), inactives show top-dose activity, positive = re-replication, usual class: activators; MCF 10A DNA re-replication, Hoechst nuclear intensity, 48 h; also: potency is read from the fitted curve at half-maximal effect; % of control where 0% means no effect; nearly all actives have a fitted effect of over 50% in size
# KB-V1 cytotox – qHTS assay for MDR1-selective chemotherapeutics: Primary screen using the drug-selected MDR subline cells KB-V1; KB-V1 MDR cells viability, CellTiter-Glo, 72 h; AID 1347076, 2019; actives 3.4% (n = 400,000); Potency, µM (series often up to 46.1 µM), usual class: cytotoxic; also: potency is read from the fitted curve at half-maximal effect; % is scaled to controls: 0 for no effect and ±100 for the full control effect; nearly all actives have a fitted effect of over 60% in size
#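 qHTS viability screen in drug-selected KB-V1 MDR cells: 72 h compound treatment at 37 degrees C, ATP luminescence end point.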
# SW480 rerep – A quantitative high throughput screen for small molecules that induce DNA re-replication in SW480 colon adenocarcinoma cells | SW480 DNA re-replication, Hoechst DNA content imaging, 48 h | actives 1.8% (n = 340,000) | Potency, µM (top dose mostly 46.1 µM), without a hit: top-dose re-replication activation, actives largely listed as activators; also: potency is read from the fitted curve at half-maximal effect; % of control where 0% means no effect; nearly all actives have a fitted effect of over 55% in size
#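 Treated cells incubate 48 hr (37 C, 5% CO2), are stained 40 min with Hoechst, and nuclear fluorescence is enumerated; a rise in nuclei with high DNA signal marks re-replication.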
# KB-3-1 cytotox – qHTS assay for MDR1-selective chemotherapeutics: Primary screen using the parental adenocarcinoma cell KB-3-1; KB-3-1 viability, CellTiter-Glo ATP luminescence, 72 h; Potency, µM (top dose mostly 46.1 µM), actives largely listed as cytotoxic; actives 1.4% (n = 400,000); AID 1347075, 2019; also: potency is read from the fitted curve at half-maximal effect; % is scaled to controls: 0 for no effect and ±100 for the full control effect; nearly all actives have a fitted effect of over 60% in size
#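 Multi-concentration cytotoxicity screen in KB-3-1 cells grown in DMEM lacking phenol red with 10% FBS. After 72 h at 37 °C with compound, ATP-dependent luminescence was recorded.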
# DRD3 agonist – qHTS of D3 Dopamine Receptor Agonist: qHTS | D(3) dopamine receptor (Homo sapiens), P35462 | D3R DiscoveRx beta-arrestin cells, luminescence, 90 min | max activation, % | actives 0.58% (n = 410,000) | AID 652048, 2013; in the data active = max activation above about 30%; also: 0% is about no effect
#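 Cells at 1500/well, incubated overnight, then treated with pinned compounds (dopamine as control) for 90 min at 37 degrees C. DiscoveRx reagent added for 30 - 60 minutes at room temperature; luminescence read.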
# * hit, by the source's call; i = inactive; ? = inconclusive; . = no result given; ! = not confirmed by another sample; [ ] = dose if it differs, or a comment. Unless noted, calls follow the shape of the dose curve; as a rule, active = well fitted curve in the direction sought with a large enough effect; inconclusive = small, poorly fitted or top-dose-only effect, or another doubt; inactive = no such curve, though single readings can be large; an effect the other way counts as inactive or inconclusive.
SMILES,DRD3 antagonist,MCF10A rereplic,KB-V1 cytotox,SW480 rerep,KB-3-1 cytotox,DRD3 agonist
O=C1c2ccccc2-n2c1nc1ccccc1c2=O,?,8%,?,1.2µM*,?,-14
CCCCn1c(-c2csc(C(C)C)c2)n[nH]c1=S,-15,-4%,23µM*,-10%,i,-7
CN1C(=O)/C(=C/c2cc(C(C)(C)C)c(O)c(C(C)(C)C)c2)NC1=S,-58*,13%,i,-1%,i,4
COc1ccccc1N(C)C,.,.,i,.,i,.
O=C(C1CCN(CC2CC=CCC2)CC1)N(CCc1ccccc1)Cc1ccccc1 (configuration not stated),-61*,1%,?,-477%,i,-25
O=C(CCCc1ccccc1)N1CCN(C2CCCCC2)CC1,-84*,17%,i,4%,i,-6
CCOc1ccccc1N1CCN(C(=O)c2cc3ccccc3cc2OC)CC1,3,2.1µM*,16µM*,15µM*,3.7µM*,1
CCc1cc2c(NCC3CCCO3)ncnc2s1 (configuration not stated),42,17%,16µM*,2%,?,3
CN1CCN(Nc2nn3c(=O)c4ccccc4nc3s2)CC1,.,.,?,.,i,.
O=C(Nc1ccccc1)C1=C[C@@H](c2csc3ccccc23)C[C@@H](OCc2ccc(CO)cc2)O1,-51*,?,?,?,?,-32
CN(C)c1ccc(/C=C/c2ccc3ccccc3[n+]2C)cc1,5,?,?,2.3µM*,0.33µM*!,-9
CC1CCN(S(=O)(=O)c2ccc3c(c2)c(=O)c(C(=O)N2CCOCC2)cn3C)CC1,4,9%,i,-14%,i,2
CCn1c(CN2CCC(C)CC2)nc2cc(NC(=O)c3cccc([N+](=O)[O-])c3)ccc21,.,.,i,.,i,-19
Cc1ccc(S(=O)(=O)Nc2ccc3nc(N)sc3c2)cc1,20,21%,21µM*,-3%,?,16
COCCCn1c(=N)c(C(=O)NC2CCCCC2)cc2c(=O)n3cc(C)ccc3nc21,.,.,i,.,i,2
O=C(c1coc2ccc(O)c(CN3CCOCC3)c12)C1CC1,0,0%,i,-7%,i,-6
N#CC(=C1C=CC(=NO)C(Cl)=C1)c1ccc(Cl)cc1,46,?,?,?,?,-6
COC(=O)Cn1c(=O)c2c(nc3n2CCN3c2ccc(F)cc2)n(C)c1=O,.,.,.,.,.,6
COc1ccc(Nc2nc3c(S(=O)(=O)c4ccccc4)nnn3c3ccsc23)cc1OC,.,.,i,.,i,1
C#CCN(C)Cc1ccccc1,20,?,i,?,i,15
c1ccc(-c2nc(N3CCCCC3)nc3ccccc23)cc1,-21,?,i,?,i,3
O=c1cc(-c2ccccc2)n2c(SCc3ccc(F)cc3)nnc2[nH]1,.,.,.,.,.,-4
Cc1nc(-c2ccc(Cl)cc2)sc1C1(C)CC(c2ccncc2)=NO1 (configuration not stated),4,?,i,0%[9.22 µM],i,2
COc1ccc(NC(=O)CSc2n[nH]c(N)n2)c([N+](=O)[O-])c1,-92*,4%,i,-13%,i,-4
COc1ccc2ccccc2c1CN1CCN(C(=O)c2ccco2)CC1,-10,9%,?,2%,i,48*
SMILES,DRD3 antagonist,MCF10A rereplic,KB-V1 cytotox,SW480 rerep,KB-3-1 cytotox,DRD3 agonist
O=C(c1ccc2c(c1)OCO2)C1CCCN(Cc2ccccc2OC(F)F)C1 (configuration not stated),-63*,?,i,2%,i,-16
CCOc1ccc2c(c1)c(=O)c(C(=O)c1ccc(C)cc1)cn2Cc1ccccc1OC,.,.,?,.,i,3
COC(=O)c1cn(CC(=O)N2CCCCCC2)c2ccccc12,-9,1%,i,-1%[9.22 µM],i,-2
CCN(CC)CCNC(=O)c1cc2c(=O)n(C)c3ccccc3c2s1,-21,23µM*,?,?,i,-15
CCc1ccc(CN(Cc2ccco2)C(=O)COc2ccc(Cl)cc2C)cc1,.,.,.,.,.,1
CCCCCCCCCCCCCCCCOCCOCCOCCOCCOCCOCCOCCOCCOCCOCCOCCOCCOCCOCCOCCOCCOCCOCCOCCOCCO,.,?,.,?,.,-5
CCOc1cc(CNCCCN2CCOCC2)cc(Br)c1OCc1ccccc1Cl,-12,?,?,?,?,-14
O=C1c2ccsc2SCCN1Cc1c(Cl)cccc1Cl,-61*,29%,i,1%,i,-2
N#C/C(=C\c1cccn1-c1ccccc1)C(=O)NC1CCCCC1,-13,0%,4.6µM*,?,5.8µM*,-25
CNC(=S)N(CCc1c(C)[nH]c2ccc(Cl)cc12)Cc1cc(OC)c(OC)c(OC)c1,2,?,?,26µM*,?,6
CCOc1ccc(OCC)c(NC(=O)C2CCN(S(=O)(=O)c3cn(C)cn3)CC2)c1,.,.,.,.,.,-17
Cc1ccc(C)c(S(=O)(=O)ON2C(=O)c3ccccc3C2=O)c1,18,5.8µM*,i,?,?,8
CCN(CC)S(=O)(=O)c1cccc(NC(=O)C2SC(=Nc3ccc(C)cc3C)C(C(=O)NCC3CCCO3)=C2N)c1 (configuration not stated),-10,?,21µM*,?,?,5
Cc1cccc(NC(=O)CSc2nccn2Cc2ccc(F)cc2)c1C,.,.,.,.,.,3
Cc1cc(OCC(=O)Nc2sc3c(c2C#N)CCC(C)C3)ccc1Cl (configuration not stated),.,.,i,.,i,2
C1CCN(CCCNC2C3CC4CC(C3)CC2C4)C1 (configuration not stated),-53*,?,i,?,?,-6
Cc1cc(-c2n[nH]c(=S)n2/N=C/c2cccc(O)c2)n[nH]1,?,8%,i,11%,i,-4
COc1ccc(C(CCN2CCCCC2)c2c(OC)cc(OC)c3c(-c4ccccc4)cc(=O)oc23)cc1 (configuration not stated),?,?,i,1.6µM*,?,-35
CCCN1CCN(C(=O)C2CCN(S(=O)(=O)c3c(C)noc3/C=C/c3ccc(C)cc3)CC2)CC1,9,?,?,16µM*,26µM*,-6
C=CCN1C(=O)C2(NC(=O)c3ccccc3N2)c2ccccc21 (configuration not stated),18,?,?,18µM*,?,-12
O=C(CN1C(=O)C2CCCN2c2ncc(Cl)cc21)NCc1ccc2c(c1)OCO2 (configuration not stated),15,14%,i,1%,i,-4
